Experimental data published in publication PMC5540273 (PLoS ONE, 2017).

What was measured:
Settings in all cases: concentration: 1 μM,replicates: in singlicate; n = 1
[1] = system: NEK11
[2] = system: NEK1
[3] = system: NEK2
[4] = system: NEK3
[5] = system: NEK4
[6] = system: NEK5
[7] = system: NEK6
[8] = system: NEK7
[9] = system: NEK9
[10] = system: T1, NIK
T1 construct: gene MAP3K14
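Note: KINOMEscan kinase panel screen.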

SMILES | %Inh [1] [%] | %Inh [2] [%] | %Inh [3] [%] | %Inh [4] [%] | %Inh [5] [%] | %Inh [6] [%] | %Inh [7] [%] | %Inh [8] [%] | %Inh [9] [%] | %Inh [10] [%]
O=C(NOCC1CC1)c1cc(Br)c(F)c(F)c1Nc1ccc(I)cc1Cl | 0 | 0 | 0 | 43 | 0 | 0 | 0 | 0 | 0 | 0
CNC(=O)c1ccccc1Nc1nc(Nc2cccc(CS(C)(=O)=O)c2)ncc1C.O=CO [GSK1520489] | 66 | 71 | 78 | 86 | 70 | 100 | 83 | 94.9 | 78 | 23
C[C@@H](Oc1cc(-n2cnc3cc(-c4cnn(C)c4)ccc32)sc1C(N)=O)c1ccccc1Cl [GSK580432] | 0 | 88 | 99.2 | 0 | 0 | 99.7 | 41 | 71 | 81 | 7
Cn1ccc2ncnc(Oc3ccc(NC(=O)Nc4cccc(C(F)(F)F)c4)c(F)c3)c21 | 0 | 0 | 15 | 17 | 0 | 7 | 27 | 0 | 0 | 0
COc1cccc(OC)c1C(=O)Nc1cccc(-c2nn3ccccc3c2-c2ccnc(Nc3cccc(F)c3)n2)c1 [GSK361065] | 0 | 0 | 4 | 7 | 0 | 10 | 17 | 0 | 0 | 0
Cl.Cl.NC[C@H](CC1CCCCC1)NC(=O)c1ccc(-c2ccnc3[nH]ccc23)s1 [GSK1581428] | 0 | – | 0 | 0 | 14 | 15 | 0 | 1 | 17 | 0
OCCn1cc(-c2cnc3nnn(Cc4ccc5ncccc5c4)c3n2)cn1 | 0 | 0 | 6 | 32 | 0 | 0 | 0 | 8 | 0 | 15
CC(=O)Nc1nc2cnc(Nc3cc(NC(=O)c4cccc(CC(C)(C)C#N)c4)ccc3C)nc2s1 | 0 | 13 | 6 | 30 | 0 | 0 | 13 | 5 | 5 | 0
CS(=O)c1ccc(-c2coc3ccc(-c4n[nH]c(=O)o4)cc23)cc1 (stereo not shown) | 0 | 0 | 0 | 15 | 0 | 0 | 0 | 19 | 0 | 0
Cn1ccc2ncnc(Oc3ccc(NC(=O)Nc4cc(C(C)(C)C)on4)c(Cl)c3)c21 | 0 | 0 | 17 | 21 | 3 | 0 | 0 | 0 | 3 | 0
C[C@@H]1CNc2c(sc3ccc4nc(-c5ccc(O)cc5)ccc4c23)C(=O)N1 | 0 | 0 | 0 | 20 | 0 | 0 | 38 | 11 | 8 | 84
COc1cccc(C2=C(Nc3cccc(Cl)c3)C(=O)NC2=O)c1 [SB-341556] | 0 | 0 | 13 | 5 | 29 | 0 | 0 | 5 | 1 | 26
CCOC(=O)N1CCC(n2cnc(-c3ccc(F)cc3)c2-c2ccnc(N)n2)CC1 [SB-219952] | 20 | 0 | 0 | 21 | 15 | 26 | 0 | 31 | 23 | 0
Cc1n[nH]c2cc(Nc3ccnc(Nc4cccc(CN5CCOCC5)c4)n3)ccc12 [GW682569] | 17 | 2 | 0 | 20 | 0 | 29 | 0 | 0 | 15 | 0
CS(=O)(=O)Nc1ccc(-c2ccnc3[nH]ccc23)cc1 [GSK993273] | 17 | 15 | 0 | 4 | 16 | 2 | 0 | 10 | 14 | 22
COC(=O)c1cccc(NC(=O)NC2CCN(c3ccnc(NCc4ccc(F)cc4)n3)CC2)c1 [GSK1379860] | 7 | 0 | 0 | 0 | 6 | 0 | 0 | 4 | 0 | 8
FC(F)(F)c1cc(Br)cc(Nc2nccc(-c3cnn4ncccc34)n2)c1 [GW810578] | 0 | 0 | 1 | 15 | 2 | 30 | 51 | 60 | 15 | 21
